In ChEMBL document CHEMBL4513149, “CO-ADD screening of MMV (CH) - MMV compounds” (2021):
Results with a measured potency or affinity are listed apart.

Legend:
Klebsiella pneumoniae = conditions: Concentration 20 uM; ASSAY_TEST Inhibition of Bacterial Growth; detection method Absorption (OD600); MEDIA CAMHB; plate type 384well; NBS; CORNING #3640; time 18 hr
Candida albicans = conditions: 20 µM
Cryptococcus neoformans = conditions: Concentration 20 uM; ASSAY_TEST Inhibition of Fungal Growth; detection method Resazurin; Absorption (OD600-OD570); plate type 384well; NBS; CORNING #3640

| Compound | Inhibition (Klebsiella pneumoniae) [%] | Inhibition (Candida albicans) [%] | Inhibition (Cryptococcus neoformans) [%] |
| --- | --- | --- | --- |
| Cc1ccc(S(=O)(=O)n2cc(-c3ccnc(N)c3)c3cc(Br)cnc32)cc1 | 7.11 | 37.1 | -2.21 |
| COc1cccc(NC(=O)c2c(NC(=O)c3cccnc3)sc3c2CCC3)c1 | 13.46 | 9.13 | -5.87 |
| COc1nc2ccc(Br)cc2cc1[C@@H](c1ccccc1)[C@@](O)(CCN(C)C)c1cccc2ccccc12.O=C(O)C(F)(F)F | 17.53 | 4.38 | 56.58 |
| CC1CC1C(=O)NC1CCN(CC2(c3ccccc3)CCCCC2)CC1 (stereo not drawn) | 16.4 | 3.19 | -6.72 |
| O=C1N(Cc2cc3ccccc3s2)CC2CN(Cc3ccccc3)CCN12 (stereo not drawn) | 2.73 | 2.62 | -4.73 |
| CCOc1ccc(OCC(=O)Nc2cc(C)cc(C)c2)cc1 | 6.85 | 9.23 | -6.41 |
| O=C(NC1CC1)c1ccc(N2CCC(Cc3ccccc3)CC2)nc1 | 19.39 | 4.1 | -7.07 |
| CC(=O)N1CCc2cc3nc(C)cc(C)c3cc21 | 14.03 | 4.19 | -7.03 |
| CC(C)(C)n1nc(Cc2ccc(F)c(Cl)c2)c2c(N)ncnc21 | 9.52 | 4.75 | -6.05 |
| O=C(NCc1ccco1)N1CCN(Cc2ccc(Cl)s2)CC1 | 5.01 | 2.08 | -2.89 |
| O=C(C1CCN(c2cc(-n3cccc3)ncn2)CC1)N1CCc2ccccc2C1 | -8.74 | 10 | 3.06 |
| CC(C)=CCC/C(C)=C\CNCCNC1C2CC3CC(C2)CC1C3 (stereo not drawn) | 18.7 | 2.31 | 16.24 |
| COc1cccc(-c2cc3c(Nc4cccnc4)nccc3[nH]2)c1 | 4.5 | 3.5 | -6.63 |
| CC(C)(CN)c1nc(-c2ccc(Cl)c(O)c2)c(-c2ccnc(N)n2)[nH]1.O=C(O)C(F)(F)F.O=C(O)C(F)(F)F | 15.34 | 2.09 | -6.49 |
| Nc1ccc(C(=O)Nc2ccc(-c3nc4ccccc4o3)cc2)cc1 | 7.66 | 15.1 | -12.24 |
| CN1CCN(c2nccc3[nH]c(-c4cccc(F)c4)cc23)CC1 | 12.23 | 5.85 | 5.1 |

| Compound | Inhibition (Klebsiella pneumoniae) [%] | Inhibition (Candida albicans) [%] | Inhibition (Cryptococcus neoformans) [%] |
| --- | --- | --- | --- |
| O=C(NCc1cc(Cl)cc(Cl)c1)c1c(C(F)(F)F)nc2ccccn12 | 15.19 | 8.03 | -5.43 |
| CCOC(=O)c1noc(N)c1-c1ccccc1 | 13.91 | 3.66 | -9.75 |
| CC(C)c1ncc(-c2ccncc2)c([C@H]2CC[C@H](CNC(=O)c3cccnc3)CC2)n1 | 18.24 | 1.5 | -3.68 |
| COc1ccc(C(=N)N)cc1-c1cn(-c2ccc(C(=N)N)cc2)nn1.Cl.Cl | 8.73 | 3.44 | 4.63 |
| CC1COC2(CCN(c3nc(=O)c4cc(C(F)(F)F)cc([N+](=O)[O-])c4s3)CC2)O1 (stereo not drawn) | 8.31 | 2.39 | -12.38 |
| Cc1ccc2[nH]c3c(NCCN(C)C)ncnc3c2c1 | 16.4 | 2.94 | -5.96 |
| CNC(=O)c1cc(S(=O)(=O)N2CCN(c3ccccn3)CC2)cs1 | 10.77 | 2.91 | -8.81 |
| O=C(NC1CCN(c2ccnc3ccccc23)C1)c1cccc(C(F)(F)F)c1 (stereo not drawn) | 12.02 | 3.54 | -3.95 |
| Nc1ncnc2c1c(-c1cnc3ccccc3c1)nn2CC1CCNCC1 | 4.12 | 2.53 | -1.76 |
| Cc1ccc2oc(-c3cc(NC(=O)Cc4ccccc4)ccc3Cl)nc2c1 | 6.29 | 14.6 | -8.89 |
| CCn1cnc2c(Nc3cc(F)cc(F)c3)nc(C#N)nc21 | 8.51 | 3.4 | -1.23 |
| O=C(NCCc1ccn(-c2ccccc2)n1)C1CCCCC1 | 6.33 | 3.92 | -9.22 |
| CCc1nc2ccc(Cl)cn2c1C(=O)NCc1ccc(N2CCC(c3ccc(OC(F)(F)F)cc3)CC2)cc1 [TELACEBEC] | 18.33 | 2.34 | -3.29 |
| CC(Oc1cccc(Cl)c1)C(=O)Nc1ccc2oc(-c3ccncc3)nc2c1 (stereo not drawn) | 9.56 | 6.74 | -15 |
| O=C1[C@@H](Oc2ccccc2)[C@@H](c2ccc(Cl)cc2)N1CCn1cnc2c(NCc3ccccc3)ncnc21 | 2.13 | 33.5 | -6.99 |
